The values that follow come from PubChem BioAssay (Tox21).

A number with no mark means an inactive call. Results filed as inconclusive are left out. Activity calls are given as the source filed them. Calls come from the whole dose curve.

Assay [1] concerns the target Acetylcholinesterase (Homo sapiens) (UniProt P22303). The experiment in a line: Acetylcholinesterase (AChE) small molecule antagonists: colormetric cell-based qHTS assay (AID 1347395). Note: nearly all actives have a fitted effect of over 30% in size. Note: potency is the fitted concentration of half-maximal effect. An outline of the steps:
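SH-SY5Y cells, plated overnight at 37 C, were exposed to compounds for 30 min at 37 C and 5% CO2. Acetylthiocholine plus DTNB was then added, and thiocholine from endogenous AChE was quantified colorimetrically after 90 min at 37 C.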

Assay [2] has the same target. Description: Acetylcholinesterase (AChE) small molecule antagonists: enzyme-based qHTS assay with human liver microsomes (AID 1347399). Note: nearly all actives have a fitted effect of over 60% in size. The conditions noted are these: Potency: qHTS inhibition; outcome: qHTS inhibition. An outline of the steps:
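Recombinant human AChE (50 mU/mL in the enzyme mix) and human liver microsomes (0.25 mg/mL final) were preincubated with compound and NADPH (0.25 mg/mL final) for 30 min at 37 C. Acetylthiocholine/DTNB was then added; thiocholine was read colorimetrically after 10 min at room temperature.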
Background: In qHTS, concentration-response curves come from the screen itself.

The target is the same in assay [3]. Description: Acetylcholinesterase (AChE) small molecule antagonists: fluorescence cell-based qHTS assay (AID 1347398). Note: nearly all actives have a fitted effect of over 50% in size. Note: potency is the fitted concentration of half-maximal effect. The conditions noted are these: Potency: AChE activity; outcome: AChE activity. In short, it runs like this:
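Homogeneous quantitative HTS format. SH-SY5Y cells seeded at 2,000 per well settle overnight at 37 C. Compound pretreatment runs 30 min (37 C, 5% CO2); substrate/probe mix then reacts 40 min at RT before reading 490/520 nm.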

The target is the same in assay [4]. Description: Acetylcholinesterase (AChE) small molecule antagonists: enzyme-based qHTS assay (AID 1347397). Note: nearly all actives have a fitted effect of over 55% in size. Note: potency is the fitted concentration of half-maximal effect. To be noted: Potency: AChE enzyme activity inhibition; outcome: AChE enzyme activity inhibition. In short, it runs like this: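 First, recombinant human AChE (50 mU/mL as dispensed) received test compound or DMSO. Second, plates stood 30 min at room temperature. Third, DTNB and acetylthiocholine were added, followed by 10 min at room temperature and colorimetric detection.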
% is set by controls: 0 for no effect and ±100 for the full control effect.

Acetylcholinesterase (Homo sapiens), sequence (P22303 whole entry, looked up): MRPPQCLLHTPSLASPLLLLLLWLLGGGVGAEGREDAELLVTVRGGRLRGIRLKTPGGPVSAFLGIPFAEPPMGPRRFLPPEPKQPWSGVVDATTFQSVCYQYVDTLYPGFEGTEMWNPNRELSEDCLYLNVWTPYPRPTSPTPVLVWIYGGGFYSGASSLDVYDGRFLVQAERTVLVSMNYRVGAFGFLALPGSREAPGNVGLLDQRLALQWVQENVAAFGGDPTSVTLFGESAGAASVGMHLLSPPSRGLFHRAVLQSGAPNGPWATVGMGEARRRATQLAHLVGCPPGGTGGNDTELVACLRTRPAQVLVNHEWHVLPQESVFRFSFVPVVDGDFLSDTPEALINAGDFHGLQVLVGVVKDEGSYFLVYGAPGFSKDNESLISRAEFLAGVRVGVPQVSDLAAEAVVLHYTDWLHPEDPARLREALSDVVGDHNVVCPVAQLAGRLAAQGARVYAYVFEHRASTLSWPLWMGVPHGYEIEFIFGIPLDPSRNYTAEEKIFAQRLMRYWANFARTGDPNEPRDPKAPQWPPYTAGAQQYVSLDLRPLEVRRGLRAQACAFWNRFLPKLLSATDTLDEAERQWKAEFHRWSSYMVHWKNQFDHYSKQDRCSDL

In the case of `COc1cc(N)c(Cl)cc1C(=O)NC1CCN(Cc2ccccc2)CC1`, the Potency in assay [1] was 17.4 µM (active). In addition, the Potency entry in assay [2] was “inactive”.

Take `O=[N+]([O-])c1ccc(Nc2ccc(Nc3ccccc3)c(S(=O)(=O)O)c2)c([N+](=O)[O-])c1`: the Potency result in assay [1], in assay [3] and in assay [2] was “inactive” throughout.

Take `Oc1c(Cl)cc(Cl)c(Cl)c1Cc1c(O)c(Cl)cc(Cl)c1Cl`: the Potency result in assay [1], in assay [3] and in assay [2] was “inactive” each time.

As to `CCCCCCCCCC[N+](C)(CCCCCCCCCC)CCC[Si](OC)(OC)OC`, the Potency entry in assay [1] and in assay [2] was “inactive” each time.

With `CCCN(CCc1cccs1)[C@H]1CCc2c(O)cccc2C1`, the Potency in assay [1] was 13.8 µM (active). Moreover, the Potency result in assay [2] was “inactive”.

As to `OC(C#CCN1CCCC1)(c1ccccc1)c1ccccc1`, the Potency entry in assay [1], in assay [3] and in assay [2] was “inactive” each time.

On to `COc1cc(C(C)C)c2c(c1)S(=O)(=O)N(COc1cc(=O)n3cccc(OCCN4CCCCC4)c3n1)C2=O`, for which the Potency in assay [1] is 19 µM (active); in assay [3], 6.74 µM (active). For the same compound, in assay [2], the activity change, negative = inhibition was -1.08% [at 23.6 µM].

`COc1ccc2cc(C=O)ccc2c1`: the Potency entry in assay [1] and in assay [2] was “inactive” in each case.

`CCOc1ccccc1N`: the Potency result in assay [1], in assay [3] and in assay [2] was “inactive” throughout.

With `CCCCCCCCCCCCOC(=O)c1ccc(O)cc1`, the Potency result in assay [1], in assay [3] and in assay [2] was “inactive” each time.

Regarding `Cc1cc2c(cc1C(F)(F)F)N(C(=O)Nc1ccc(Oc3cccnc3C)nc1)CC2`, the Potency entry in assay [4], in assay [3] and in assay [2] was “inactive” each time.

Take `O=C(OCC(COC(=O)c1cccnc1)(COC(=O)c1cccnc1)COC(=O)c1cccnc1)c1cccnc1`: the Potency entry in assay [4], in assay [3] and in assay [2] was “inactive” in each case.

Take `CCCCCCCCCC(C)C=O` (stereo unspecified): the Potency entry in assay [4] and in assay [3] was “inactive” throughout.

As for `CC(=O)Nc1ccc(S(=O)(=O)Cl)cc1`, the Potency result in assay [4], in assay [3] and in assay [2] was “inactive” throughout.

On to `CCCCNc1ccc(C(=O)OCCN(CC)CC)cc1`, for which the results for the Potency in assay [4] and in assay [3] were 30.9 µM (active) and 2.45 µM (active), respectively.

Consider `COc1ccc(OC)c(OC)c1`, for which the Potency entry in assay [4], in assay [3] and in assay [2] was “inactive” in each case.

For the compound `O=S(=O)(O)c1ccc2cc(O)c(S(=O)(=O)O)cc2c1`, the Potency entry in assay [4], in assay [3] and in assay [2] was “inactive” in each case.

On to `[Cl][Pt-2]([Cl])([Cl])[Cl]`, for which the Potency in assay [4] was 17.9 µM (active); in assay [3], 35.7 µM (active).

As for `O=C1OC(=O)c2ccccc21`, the Potency result in assay [4] and in assay [3] was “inactive” in each case.

With `NC(N)=NN=C(/C=C/c1ccc([N+](=O)[O-])o1)/C=C/c1ccc([N+](=O)[O-])o1`, the Potency result in assay [4], in assay [3] and in assay [2] was “inactive” in each case.

On to `CC(C)(O)c1ccccc1CC[C@@H](SCC1(CC(=O)O)CC1)c1cccc(/C=C/c2ccc3ccc(Cl)cc3n2)c1`, for which the Potency entry in assay [4], in assay [3] and in assay [2] was “inactive” each time.

Turning to `CC[N+](CC)(CC)CCOc1ccc(/C=C/c2ccccc2)cc1`, the Potency entry in assay [4] and in assay [2] was “inactive” each time. The Potency in assay [3] was 34.7 µM (active).

Consider `COc1ccc(OC)c(Cl)c1`, for which the Potency result in assay [4], in assay [3] and in assay [2] was “inactive” throughout.

Take `COc1ccc(-c2cc(=O)c3c(O)cc(O[C@@H]4O[C@H](CO[C@@H]5O[C@@H](C)[C@H](O)[C@@H](O)[C@H]5O)[C@@H](O)[C@H](O)[C@H]4O)cc3o2)cc1O`: the Potency entry in assay [4], in assay [3] and in assay [2] was “inactive” in each case.

`CCO`: the Potency entry in assay [4], in assay [3] and in assay [2] was “inactive” each time.

On to `CC(C)CCCC(C)CCO` (stereo unspecified), for which the Potency result in assay [4], in assay [3] and in assay [2] was “inactive” each time.

`OCCC1CCCCN1` (stereo unspecified): the Potency result in assay [4], in assay [3] and in assay [2] was “inactive” each time.

With `O=[N+]([O-])c1cc(Cl)c(Cl)c(Cl)c1Cl`, the Potency result in assay [4], in assay [3] and in assay [2] was “inactive” throughout.

Consider `CC1CCN(CCCC(=O)c2ccc(F)cc2)CC1`, for which the Potency result in assay [4], in assay [3] and in assay [2] was “inactive” each time.

On to `C[C@H](CCC(=O)NCC(=O)O)[C@H]1CC[C@H]2[C@@H]3[C@H](O)C[C@@H]4C[C@H](O)CC[C@]4(C)[C@H]3C[C@H](O)[C@]12C`, for which the Potency result in assay [4] and in assay [3] was “inactive” each time.

Take `CCCC(C)C(O)CC` (stereo unspecified): the Potency result in assay [4] and in assay [3] was “inactive” in each case.

Consider `CC1=CC[C@@]23C[C@@H]1C(C)(C)[C@@H]2CC[C@H]3C`, for which the Potency entry in assay [4], in assay [3] and in assay [2] was “inactive” in each case.

For the compound `Cc1ccc(N)cc1O`, the Potency entry in assay [4], in assay [3] and in assay [2] was “inactive” in each case.

Regarding `Cc1cc(=O)oc2cc(O[C@@H]3SC[C@@H](O)[C@H](O)[C@H]3O)ccc12`, the Potency result in assay [4], in assay [3] and in assay [2] was “inactive” each time.

Regarding `COc1cccc2c1C(=O)c1c(O)c3c(c(O)c1C2=O)C[C@@](O)(C(=O)CO)C[C@@H]3O[C@H]1C[C@H](N)[C@H](O[C@@H]2CCCCO2)[C@H](C)O1`, the Potency entry in assay [4], in assay [3] and in assay [2] was “inactive” throughout.

As to `Cc1c(C)c([N+](=O)[O-])c(C(C)(C)C)c([N+](=O)[O-])c1C`, the Potency result in assay [4], in assay [3] and in assay [2] was “inactive” throughout.

As to `CN(C1CCCCC1)S(=O)(=O)c1ccccc1N`, the Potency result in assay [4], in assay [3] and in assay [2] was “inactive” each time.

`CC(C)(C)c1ccc(C=O)cc1`: the Potency entry in assay [4], in assay [3] and in assay [2] was “inactive” in each case.

Turning to `O=C(O)C1(C(=O)Nc2ccc(Cl)cc2Cl)CC1`, the Potency result in assay [4] and in assay [3] was “inactive” each time.
